# Compound activity deposited in PubChem by several laboratories.
# GLD-1 RNA inh: GLD-1-TGE RNA interaction inhibition (C. elegans). inhibition, % at 5.96 µM. 0.44% of 320,000 active. purified GLD-1 + fluorescein TGE RNA, fluorescence polarization. Q17339;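 active means percent inhibition above a per-plate cutoff, the plate mean of test compounds plus 3 SD, cut at about 30% in these data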
# EBV gp42 inh: inhibitors of Epstein-Barr virus glycoprotein 42; inhibition, % (tested at 21.74 µM); Q1HVG2; AID 1085; Fluorescence polarization binding assay, mP read-out; 0.42% of 220,000 active; in the data active means inhibition above about 50%
# eLon inh: inhibitors of E. coli Lon protease. P0A9M0. purified E. coli Lon protease, fluorescence polarization. inhibition, % at 7.94 µM. 0.42% of 360,000 active; in the data active means inhibition above about 13%, passing the limit was not always enough
# Bcl-xL primary: blocks human Bcl-xL binding to Bim BH3 peptide | 0.7% of 320,000 active | inhibition, % at 10.9 µM | AID 2129 | GST-Bcl-xL / FITC-Bim BH3 peptide fluorescence polarization;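 active means inhibition above the mean of all tested compounds plus 3 SD, cutoff set per campaign, cut at about 30% in these data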;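 further: inhibitors lower millipolarization by displacing the labeled peptide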
# MEX-5 binding: C. elegans MEX-5 TCR-2 RNA binding activity; Q9XUB2; MEX-5/FITC-TCR2 RNA binding, fluorescence polarization; active compounds read low; activity score (negative = inhibition of binding), % at 10 µM; 0.38% of 300,000 active; AID 1832;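 active means inhibition past about -25% in most replicates, and total fluorescence under double the plate's negative control median, limit read from the data; inconclusive means replicates evenly split on the limit, or fluorescence at least double controls; inactive means too little inhibition in most replicates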
# MCL1 BIM primary: MCL1-BIM-BH3 interaction inhibition (human). inhibition, % at 10.9 µM. AID 2057. 0.68% of 320,000 active. GST-MCL1 / FITC-Bim-BH3 fluorescence polarization. Q07820;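 active means inhibition above the mean inhibition of all tested compounds plus 3 SD, set per campaign, cut at about 40% in these data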;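 further: higher means more loss of mP so more displacement of Bim peptide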
# Numbers stand for hits; – = inactive; ? = inconclusive; · = no result given. Shown are actives, neighbours in structure and some others; about 1.5% of the full set was active somewhere.
SMILES,GLD-1 RNA inh,EBV gp42 inh,eLon inh,Bcl-xL primary,MEX-5 binding,MCL1 BIM primary
COc1ccc(Cc2nc3ccc(C(=O)NCCc4cccc(C)n4)cc3o2)cc1,–,·,–,–,–,–
CCCCNC(=O)CN1CCC2(O)CCCCC2C1c1ccccc1OC (centres undefined),79,–,–,–,–,–
Oc1ccc(-c2cnns2)c(O)c1,–,–,–,–,-61,–
CC1(C)Cc2ccccc2C(NNC(=O)c2cccnc2)=N1,–,–,–,–,–,–
COc1cc(CCC(=O)N2CCN(c3ncccn3)CC2)cc(OC)c1OC,–,86,–,–,–,–
C=CCSc1nnc(N2C(=O)C(O)=C(C(=O)c3ccco3)C2c2ccccc2F)s1 (centres undefined),–,·,–,–,-35,–
O[C@H]1C[C@H](c2ccccc2)N(Cc2cccs2)C[C@@H]1n1cc(C2CC2)nn1,·,·,–,·,·,·
CC(=O)Nc1cccc(NC(=O)CSc2nc(=O)n(CCCN3CCOCC3)c3c2CCC3)c1,–,·,–,–,–,–
CCc1c(C)nc(SCC(=O)NNC(=O)c2ccco2)[nH]c1=O,–,·,–,–,-37,–
O=C(NCC1CCCO1)c1nn2c(C(F)(F)F)cc(-c3cc(Br)cs3)nc2c1Br (centres undefined),–,·,–,–,-53,–
N#CC1(NC(=O)COC(=O)c2ccccc2[N+](=O)[O-])CCCCC1,–,·,–,–,–,–
CC1(CCl)N([O-])C2=C(CCCC2)[N+]1=O (centres undefined),–,–,–,–,-36,–
COc1ccc(CCC(=O)NCCS(=O)(=O)N2CCN(c3ccc(F)cc3)CC2)cc1,–,·,–,–,–,–
CCOc1ccc(NC(=O)CCNC(=O)C2CCN(S(=O)(=O)c3ccccc3)CC2)cc1,–,·,–,–,–,–
CC(C)(C)NC(=O)c1sccc1C(=O)O,–,100,–,–,–,–
O=C(N/N=C1/C(=O)c2cccc3cccc1c23)c1ccc(Cl)cc1,–,67,–,57,–,46
COc1ccc(/C=C(\C#N)c2nc3ccc(C)cc3[nH]2)cc1Oc1ccc(C(F)(F)F)cc1[N+](=O)[O-],–,–,–,–,-58,–
C=CCn1c(C)cc(C(=O)COC(=O)COc2ccccc2C#N)c1C,–,90,–,–,–,–
CC(C)CCn1c(=O)c2sccc2n2c(CCCC(=O)N3CCN(c4ccccn4)CC3)nnc12,–,·,–,71,–,–
COc1ccc(-c2nc3c(C)cc(Br)cn3c2Cc2ccccc2)cc1OC,·,·,–,·,·,·
CCC1=NN2C(=N)/C(=C\c3ccc(SCc4ccco4)o3)C(=O)N=C2S1,–,–,–,–,-32,–
C(=N\Nc1nc2ccccc2[nH]1)/c1ccccn1,·,–,–,·,-42,·
CCOc1ccc(NC(=O)c2ccc3[nH]c(=O)c(=O)[nH]c3c2)cc1,–,·,–,–,–,–
Cc1cc(C(=O)COC(=O)COc2ccccc2C#N)c(C)n1CC1CCCO1 (centres undefined),–,·,–,–,·,–
CCN(CC)Cc1c(O)ccc2cc(-c3nc4ccccc4n3C)c(=O)oc12,–,·,–,36,–,–
SMILES,GLD-1 RNA inh,EBV gp42 inh,eLon inh,Bcl-xL primary,MEX-5 binding,MCL1 BIM primary
COc1cc(/C=C2/C(C)=C(C#N)c3nc(N)c(C#N)c(C)c32)ccc1OCC(=O)O,–,–,·,31,–,–
CC(C)(C)c1csc(NC(=O)Cc2ccc(S(=O)(=O)N3CCOCC3)s2)n1,–,·,–,33,–,–
CC(=O)Nc1cccc(NC=C(C#N)C#N)c1,–,–,–,–,–,–
O=S(=O)(Nc1ncccn1)c1ccc(NC(=S)Nc2ccccc2)cc1,–,·,–,–,–,–
COC(=O)C1CCCN1C(=O)COc1ccc(Cl)cc1Br (centres undefined),–,–,–,–,–,–
Cc1c2cnn(CC(=O)Nc3c(F)c(F)cc(F)c3F)c(=O)c2c(C)n1Cc1ccccc1F,–,–,–,35,–,41
O=C(NCCN1CCN(C(=O)Nc2ccccc2)CC1)Nc1ccccc1,–,–,–,112,–,–
O=c1cc(CN2CCN(c3ccc(F)cc3)CC2)nc2sccn12,–,–,–,34,–,–
Cc1nn(C)cc1S(=O)(=O)NC1CCCC1,–,–,–,–,–,–
COc1ccc(NC(=O)C(NS(=O)(=O)c2cccs2)C(C)C)cc1Cl (centres undefined),–,·,–,–,–,–
Cn1c(C(C#N)C2=C(Cl)C(=O)N(c3ccccc3)C2=O)nc2ccccc21 (centres undefined),45,–,·,50,·,42
O=C1c2cccc3c(N4CCCCC4)ccc(c23)C(=O)N1c1ccccc1O,–,–,–,35,-56,–
CCn1c(SCC(=O)N2CCCC2)nc2c1c(=O)n(C)c(=O)n2C,–,–,–,52,–,–
COc1cc(CC(=O)OCC(=O)NCc2cccs2)cc(OC)c1OC,–,·,–,·,·,·
Cc1[nH][nH]c(=O)c1C(c1ccc(-c2ccc(Cl)cc2Cl)o1)c1c(C)[nH][nH]c1=O,·,–,·,·,·,·
O=S(=O)(c1ccccc1F)N1CCC(c2nc3ccccc3[nH]2)CC1,–,·,–,–,–,–
COC/C=C/C1=CC2=CC(=O)C(C)(OC(=O)c3cnc4ccccc4n3)C(=O)C2=CN1c1ccc(CO)cc1 (centres undefined),–,·,·,–,–,91
CCOc1ccc(C(=O)N/N=C/c2ccc(-c3ccc(S(=O)(=O)Nc4ncccn4)cc3)o2)cc1,–,–,–,–,–,–
CN(C)c1ccc2c3c(cccc13)C(=O)N(c1ccccc1)C2=O,69,102,·,81,–,77
Nc1ccc2nc(CCc3ccccc3)[nH]c2c1,–,–,–,–,–,–
CC(=O)Nc1sc2c(c1C#N)CCN(Cc1ccccc1)C2,–,·,–,–,–,–
C(=N\Nc1nc2ccccc2[nH]1)/c1ccc2ncccc2c1,–,–,–,–,–,–
COc1ccccc1N1CCN(C(=O)c2c(-c3ccccc3)noc2C)CC1,–,–,–,–,–,–
CCc1ccc(NC(=O)CSCc2nc(N)nc(Nc3ccccc3CC)n2)cc1,–,–,–,–,–,–
CC1(C)CC(=O)/C(=C(\O)Cc2ccccc2)C(=NCCCCCC(=O)O)C1,–,–,–,–,–,–
O=C1c2ccccc2C(=O)N1/N=C/c1ccc(O)c(O)c1O,·,–,–,·,-53,·
CCN(CC)C1=CC2=CC(=C(C#N)C#N)CCC2CC1 (centres undefined),–,–,–,52,?,–
Cc1ccc(NCC(=O)N/N=C/c2ccc(C(=O)O)cc2)cc1,–,–,–,–,-61,–
C[C@@H]1O[C@@H](Oc2c(-c3cc(O)c(O)c(O)c3)oc3cc(O)cc(O)c3c2=O)[C@H](O)[C@H](O)[C@H]1O,–,–,–,–,-58,–
O=C1c2ccccc2C(=O)c2c1cccc2N1CCCC1,–,–,–,–,–,–
